# Source: PubChem BioAssay (National Center for Advancing Translational Sciences (NCATS))
# Apoferritin bind = binds horse apoferritin like a general anesthetic. Potency, µM (doses to about 77.5 µM), actives largely listed as inhibitors. apoferritin/1-aminoanthracene competitive binding, fluorescence. 350,000 tested, 0.074% active. P02791; also: nearly all actives have a fitted effect of over 20% in size
# Target sequence (P02791 2-175 limits assumed): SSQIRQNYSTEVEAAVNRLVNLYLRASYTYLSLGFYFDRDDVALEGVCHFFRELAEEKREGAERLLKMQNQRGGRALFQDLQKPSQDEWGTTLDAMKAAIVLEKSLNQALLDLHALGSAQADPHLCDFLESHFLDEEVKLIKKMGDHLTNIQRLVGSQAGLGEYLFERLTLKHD
#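 Horse-spleen apoferritin (10 uM) was mixed with 50% saturated 1-aminoanthracene in PBS, exposed to compounds for 10 min at room temperature, and read for fluorescence (ex 380 nm, em 535 nm). Competitive displacement was fitted with a four-parameter Hill equation.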
# Glioma ERSR ind = induces the endoplasmic reticulum stress response in human glioma cells. Potency, µM, hits mostly activators. 420,000 tested, 0.02% active. U87-MG GRP78 promoter luciferase reporter, 16 h. AID 602332; also: series mostly up to about 76 µM; nearly all actives have a fitted effect of over 35% in size
#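 ERSR induction read as luciferase luminescence (Bright-Glo, 10 min at room temperature) in stably transfected human U87-MG glioma cells exposed to compounds for 16 h, using GRP78 as sensor.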
# BCR signal inh = inhibitors of chronic active B-cell receptor signaling; ABC-DLBCL IkBa-CBG/CBR reporter, luminescence ratio, 4 h; Potency, µM (series often up to 46.1 µM), actives largely listed as inhibitors; 340,000 tested, 0.05% active; AID 493014; active = well fitted inhibition curve with a large enough effect in the signal ratio, with a control signal flat, not every such curve was filed as active; inconclusive = small, poorly fitted or top-dose-only effect, or effect the other way, or a change in a side signal; the % refers to the signal ratio
#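 Doxycycline induced both beetle luciferases in TMD8 lymphoma cells; IKK-driven degradation limits the IkappaBalpha-fused green signal, while red luminescence normalises for cell number and nonspecific effects. Compounds tested up to 46 uM, 4 hrs.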
# 12-LOX inh = inhibitors of human 12S-lipoxygenase ALOX12; 580,000 tested, 1.1% active; Potency, µM (titrated, usually from 108 µM), actives largely listed as inhibitors; P18054; purified 12hLO, xylenol orange hydroperoxide absorbance
#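 Purified human 12hLO (150 nM final) in 25 mM Hepes, 0.01% Triton X-100, pH 7.0 was preincubated 15 min at room temperature with compound. Then 40 uM arachidonic acid was added, 30 min. Hydroperoxide was read by Fe-XO absorbance ratio 573/405 nm.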
# A number is an active result; . = inactive; ? = inconclusive; / = not tested or not shown; ! = repeats disagree; [ ] = dose if it differs, or a comment. An excerpt weighted towards active compounds, which were near 1.1% of everything screened. Unless noted, calls follow the shape of the dose curve; as a rule, active = well fitted curve in the direction sought with a large enough effect; inconclusive = small, poorly fitted or top-dose-only effect, or another doubt; inactive = no such curve, though single readings can be large; an effect the other way counts as inactive or inconclusive.
SMILES,Apoferritin bind,Glioma ERSR ind,BCR signal inh,12-LOX inh
CC(=O)NCCNC(=O)CCc1ncc(-c2ccccc2Cl)o1,/,/,/,.
Cc1cc2oc(=O)cc(CN3CCN(C)CC3)c2cc1C,/,/,/,.
CCN1C(=O)NC(c2ccc(Br)s2)C(C(=O)OC)=C1C (configuration not stated),/,/,/,.
COCCNC(=O)/C(C#N)=C/c1cccc(/C=C(\C#N)C(=O)NCCOC)c1,.,?,15µM,.
CC(=O)NNC(=S)NC(=O)c1cccc([N+](=O)[O-])c1,.,.,?,?
CN1CCN(c2cc3c(c4c2[nH]c2ccccc24)C(=O)CC(C)(C)C3)CC1,.,.,?,40µM
Cc1ccnc(NCc2cc(Cl)cc(Cl)c2O)c1,/,.,/,.
CCNC(=O)NC(=O)COC(=O)c1cc(-c2ccc(C)o2)nc2ccccc12,/,/,/,3.2µM
CCC(C)Cc1nccc(C2(c3ccccc3Cl)CCNCC2)n1 (configuration not stated),/,/,/,.
Cc1cc(/C=N/NC(N)=S)c(C)n1-c1cccc(Cl)c1,.,.,.,40µM
Cc1ccc(NC(=S)N(Cc2ccc(Br)cc2)Cc2ccc(C(=O)O)cc2)cc1C,.,.,.,39.8µM
CC(=O)C1=C(O)C(=O)N(c2ccc(Br)cc2)C1c1ccc(Br)cc1 (configuration not stated),.,.,.,7.94µM
Cn1cc(C(=O)NC2(C)CCS(=O)(=O)C2)c2ccccc21 (configuration not stated),/,/,/,12.6µM
Cc1ccccc1C(=O)N1CCC(CCC(=O)NCCc2c[nH]c3ccccc23)CC1,/,/,/,.
CCNC(=O)NC(=O)COC(=O)CCCc1c[nH]c2ccccc12,/,/,/,.
COc1ccc(Cl)cc1C(=O)NNC(=S)NC(=O)c1cc(-c2ccc(Cl)cc2)nc2ccccc12,.,.,.,50µM
Cc1cc(C)c2c(CN3CCN(c4ccccc4)CC3)cc(=O)oc2c1,/,.,/,.
CC(NC(=O)c1cc(-c2ccco2)nc2ccccc12)C(=O)NCc1ccccc1 (configuration not stated),/,/,/,40µM
COc1ccc(C(=O)c2sc(Nc3ccccc3)c(C(N)=O)c2N)cc1,/,/,/,15.8µM
CC(C)(C)c1ccccc1NC(=S)NC1CCCCC1,.,.,?,40µM
O=C(c1ccccc1)c1ccc(C(=O)N2CCN(c3ccccc3Cl)CC2)cc1,/,.,.,.
Clc1ccccc1NN=Cc1ccccn1,/,.,/,?
CCc1noc(-c2cn(C3CCN(C(=O)c4sccc4C)C3)nn2)n1 (configuration not stated),/,/,/,44.7µM
CCCc1cc(CN2CCOCC2)c(O)c(CN2CCOCC2)c1O,/,.,/,35µM
O=C(Nc1c(-c2ccc(F)cc2)nc2sccn12)c1ccc(S(=O)(=O)N2CCOCC2)cc1,/,/,/,.
SMILES,Apoferritin bind,Glioma ERSR ind,BCR signal inh,12-LOX inh
CC(C)=CC[C@@H](O)C1=CC(=O)c2c(O)ccc(O)c2C1=O,?,.,/,2.2µM
N#Cc1nc(/C=C/c2cccs2)oc1NCCCn1ccnc1,/,/,/,.
Cc1cccc(N2CCN(Cc3ccc(Br)o3)CC2)c1C,.,.,.,0.56µM
CCc1ccc(CNC(=O)Cn2nc(-c3ccc(C)cc3)ccc2=O)cc1,10µM,.,?,.
Clc1cc(Br)ccc1OCCCn1ccnc1,.,.,.,?
COc1ccc2ccccc2c1/C=N/NC(=S)NCCN1CCOCC1,.,.,20µM,.
O[C@H]1C[C@H](c2ccccc2)N(Cc2cccs2)C[C@@H]1n1cc(-c2ccc(F)cc2)nn1,/,.,/,35µM
CC(C(=O)Nc1ccc(O)cc1C(=O)O)N1C(=O)/C(=C\c2cccs2)SC1=S (configuration not stated),.,.,?,32µM
CCOc1ccc2c(c1)c(N=NC(N)=S)c(O)n2C,.,.,.,5µM
Cc1nn(-c2ccccc2)c(C)c1CN(C)S(=O)(=O)c1c(Cl)cccc1Cl,/,/,/,.
CC(C)(C)NC(=S)NC(=O)C12CC3CCC(CC(C3)C1)C2,.,.,.,22µM
Nc1ncnc2c1ncn2[C@@H]1O[C@H](COP(=O)(O)OP(=O)(O)CP(=O)(O)O)[C@@H](O)[C@H]1O,.,.,/,16µM
N=C1/C(=C/c2ccc(-c3cccc(C(=O)O)c3)o2)C(=O)N=C2SC=C(c3ccccc3)N12,.,.,.,28µM
Cc1oc2c(O)c(O)ccc2c(=O)c1-c1ccccc1,.,.,?,?
CC1(OC(=O)C2CCCC2)C(=O)C=C2C=C(c3ccsc3)N(c3ccccc3)C=C2C1=O (configuration not stated),.,.,.,12.6µM
CC(=O)OC(COC1CC2CCC1(C)C2(C)C)C[N+]1(C)CCCCC1 (configuration not stated),/,/,/,13µM
COc1cc(OC)c(NC(=O)NCCn2c(C(F)(F)F)nc3ccccc32)cc1Cl,/,/,/,.
Cc1oc2c(c1C(=O)NC1CCCC1)CN(Cc1ccc(F)cc1)CC2,/,/,/,13µM
Cc1cc(C)[n+]2n1C(=O)C(c1ccccc1)=C2[O-],.,.,?,.
Cc1ccc(-c2nccc(N3CCC(O)C3)n2)c(C)c1 (configuration not stated),/,/,/,35µM
C=CCOC(=O)C(=O)/C=C/c1ccc2c(c1)Cc1ccccc1-2,.,.,?,14µM
Cc1cccc(CNc2ncnc3ccc(-c4cccc(C)c4)cc23)c1,/,/,.,/
COC(=O)[C@H](CC(C)C)N(Cc1cn(Cc2ccccc2)nn1)S(=O)(=O)c1ccccc1Br,/,/,/,.
O=C(Cn1nc2c(cc1=O)CCCC2)NC1CC1,/,/,/,.
COc1ccc(C(=O)Oc2cccc(/C=N/NC(N)=S)c2)cc1,.,.,?,39.8µM
SMILES,Apoferritin bind,Glioma ERSR ind,BCR signal inh,12-LOX inh
S=c1[nH]nc(-c2ccccn2)n1/N=C/c1ccc(Cl)cc1,.,.,.,28µM
CCCN(CC(=O)Nc1ccccc1C)S(=O)(=O)c1cccc2cc(C)cnc12,/,/,/,.
COc1ccc(C(=O)N2CCC3(CC2)CC(O)CCO3)cc1F (configuration not stated),/,/,/,.
Cc1nc2c(=O)[nH]c(=S)n(C)c2nc1C,.,.,.,32µM
COC(=O)CCC1(C)C(=C(C)C)CCC(C)C1COc1ccc2ccc(=O)oc2c1 (configuration not stated),/,/,/,.
N#C/C(=N\Nc1ccc([N+](=O)[O-])cc1)C(N)=S,.,.,.,25µM
CCn1ccnc1CN(C)C(=O)c1cc(-c2cnc(N)nc2)nc2c(C)cccc12,/,/,/,.
COc1ccc(-n2nc3cc(C)c(N)cc3n2)cc1Cl,.,.,?,8.91µM
Cc1nc(-c2ccccc2)sc1C(=O)NS(=O)(=O)c1ccc(CN2CCN(c3ccccc3)CC2)cc1,/,/,/,32µM
Cc1ccc(NC(=O)CSc2nnc(COc3ccc(Cl)cc3)o2)c(C)c1,.,.,/,.
Cn1c(=O)c2c(nc(NCc3ccc(S(N)(=O)=O)cc3)n2Cc2ccccc2Cl)n(C)c1=O,/,/,/,.
S=c1[nH]nc(-c2ccccc2)n1/N=C/c1cccc(Cl)c1,.,.,.,.
CN(CC(=O)Nc1ccc(F)c(Cl)c1)Cc1nc2ccccc2c(=O)[nH]1,/,/,/,.
COc1ccc(OC)c(Nc2nc(NCCc3ccccc3)nc3c2cnn3-c2ccccc2)c1,/,/,/,.
CCN(CC)Cc1oc(-c2ccccc2)cc1C(=O)O,.,.,?,?
CC(C)(C)c1cc(C(=O)OCCN2CCCCC2)cc(C(C)(C)C)c1,/,/,/,7.1µM
CCOc1ccccc1CN1CCC2(CCN(C(=O)Nc3ccccc3)CC2)Oc2ccccc21,/,/,/,25µM
CC(NC(=S)NC(=O)c1cccs1)c1ccccc1 (configuration not stated),/,.,.,25µM
COc1cccc(N=C2NC(=O)/C(=C/c3cc([N+](=O)[O-])ccc3O)S2)c1,.,.,.,?
CC(=O)C1=C(C)N(Cc2ccc(Cl)cc2)C(=S)NC1c1ccc(Cl)cc1 (configuration not stated),/,/,/,45µM
CCN1CCN(CCOc2ccc(Cl)cc2)CC1,.,.,.,1.41µM
